Test results published in PubChem BioAssay AID1069 (NMMLSC, 2008).

Assay: activators of LNCaP cell differentiation, retest, confirmation, side scatter shift, flow cytometry (AID 1069);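 further: LNCaP human prostate cancer cells in low-serum medium with charcoal-stripped FBS; percent of cells with raised granularity gated so DMSO controls show 10%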
Conditions: 4 d, side scatter shift, at 10 µM, stronger effect = higher value

Row | Structure (SMILES) | side scatter shift
1 | CCN(CC)CCCNC(=O)c1cc(-c2ccc(Cl)c(Cl)c2)on1 | 36.7%
2 | CC(=O)c1cccc(NC2c3ccccc3C(=O)N2Cc2ccc3c(c2)OCO3)c1 (configuration not stated) | 4.25%
3 | COc1cccc(-c2cc(C(=O)N3CCCc4ccccc43)no2)c1 | 1.8%
4 | CN1CCN(c2oc(COc3ccc(-c4ccccc4)cc3)nc2C#N)CC1 | 10.8%
5 | Cc1cc(N2CCN(C)CC2)nc2ccc(NC(=O)c3ccc(Br)o3)cc12 | 56.4%
6 | C=CCn1c(=N)n(CC(O)COc2ccc(OC)cc2)c2ccccc21 (configuration not stated) | 10.9%
7 | CCOC(=O)N1CCC(NC(=O)C2CCCN(Cc3nc(-c4cccc(Cl)c4)oc3C)C2)CC1 (configuration not stated) | 5.35%
8 | CCc1cc(C)cc(OCCNC(=O)c2ncn[nH]2)c1 | 0%
9 | Cc1ccccc1-c1nc(CN2CCC(C(=O)NCCCN3CCOCC3)CC2)c(C)o1 | 13.4%
10 | O=c1cc(-c2ccccc2)[nH]c2ccccc12 | 9.15%
11 | Cc1ccnc(NC(=O)CCC(=O)N(CC(=O)NC2CCCCC2)c2cccc(C)c2C)c1 | 6.85%
12 | Cc1ccccc1Cn1cnc2c(cnn2C(C)(C)C)c1=O | 5.05%
13 | Cc1ccc(-c2noc(CCC(=O)NC3CCN(Cc4ccccc4)CC3)n2)cc1 | 4.5%
14 | Cc1ccc(C)c2[nH]c(=O)c(CN(CCN3CCCC3)C(=O)Nc3cccc(Cl)c3)cc12 | 49.6%
15 | CCc1ccc(-c2nc(CN3CCCC(C(=O)NCCc4ccc(OC)c(OC)c4)C3)c(C)o2)cc1 (configuration not stated) | 17.3%
16 | Cc1cc(=O)n2nc(N3CCCC(C(=O)NCCCN4CCc5ccccc5C4)C3)sc2n1 (configuration not stated) | 9.3%
17 | Cc1nnc(NCc2n[nH]c(=O)c3ccccc23)c2ccccc12 | 6.5%
